# Screens as filed in PubChem BioAssay.
# Rows were chosen to be rich in hits. Some 5.2% of all compounds tested hit in one or more screens of this group.
# Tau fluor cs: Counterscreen qHTS for Inhibitors of Tau Fibril Formation, Fluorescence Polarization | Potency, µM (top dose mostly 57.7 µM), for the others: top-dose activity change, negative = decrease | 280,000 tested, 0.93% active | tau K18 P301L Alexa594 fluorescence, heparin fibrillization; note: potency is the fitted concentration of half-maximal effect; nearly all actives have a fitted effect of over 55% in size
#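 Human tau K18 P301L (15 uM unlabeled, 0.24 uM Alexa 594-labeled) in 100 mM sodium acetate pH 7 with 20 uM heparin, 6 hr at 37 C. ThT 30 uM added, 1 hr ambient; Alexa 594 FP and total fluorescence read at 555/632 nm.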
# Tau FP inhib: qHTS for Inhibitors of Tau Fibril Formation, Fluorescence Polarization; K18 P301L tau heparin fibrillization, Alexa594 FP, 6 h; Potency, µM (titrated, usually from 57.7 µM), inactives show at the top dose activity, negative = inhibition, most hits filed as inhibitors; 280,000 tested, 0.39% active; note: potency is the fitted concentration of half-maximal effect; nearly all actives have a fitted effect of over 55% in size
# Target sequence (P10636 561-689 P618L limits assumed): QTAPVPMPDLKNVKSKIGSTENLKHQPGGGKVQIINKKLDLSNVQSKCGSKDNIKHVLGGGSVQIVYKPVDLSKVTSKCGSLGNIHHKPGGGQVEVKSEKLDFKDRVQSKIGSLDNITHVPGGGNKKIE
#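 Quantitative HTS format: compounds meet 15 uM recombinant K18 P301L tau and Alexa 594-tau tracer in 100 mM sodium acetate pH 7; 20 uM heparin triggers fibrillization at 37 C over 6 hr; FP gives the signal.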
# Coupling enz: qHTS Assay for Inhibitors of Fructose-1,6-bisphosphate Aldolase from Giardia Lamblia: Coupling assay counterscreen | coupling enzyme system counterscreen, AmpLite Red fluorescence | AID 2472, 2010 | 290,000 tested, 0.67% active | activity change, negative = inhibition, % at 58.2 µM, hits read low; in the data active = activity change below about -30%
#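 Activity here indicates interference with the coupling reaction, not aldolase inhibition. Compounds at 57.5 uM final met coupling enzymes for 10 min at RT; substrate and AmpLite Red detection followed, with a 525/598 nm fluorescence read after 20 min.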
# Tau ThT inhib: qHTS for Inhibitors of Tau Fibril Formation, Thioflavin T Binding; Potency, µM (series often up to 57.4 µM), without a hit: at the highest dose activity, negative = inhibition, hits mostly inhibitors; AID 1460, 2008; 270,000 tested, 2.1% active; recombinant tau K18 P301L (four-repeat tau fragment), heparin-induced fibrillization, ThT fluorescence; note: potency is the fitted concentration of half-maximal effect; nearly all actives have a fitted effect of over 55% in size
#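 Aggregation was driven by heparin (20 uM final) acting on recombinant tau […] bearing P301L in 100 mM sodium acetate pH 7; fibrils were detected with Thioflavin T.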
# Sfp PPTase inh: qHTS Assay for Inhibitors of Bacillus subtilis Sfp phosphopantetheinyl transferase (PPTase) | AID 1490, 2009 | Biochemical Sfp PPTase activity, qHTS | 4'-phosphopantetheinyl transferase ffp (Bacillus subtilis), Q9F4F7 | Potency, µM, for the others: largest response in the series, negative = inhibition, most hits filed as inhibitors | 310,000 tested, 3.5% active;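 note: the enzyme is Sfp with the accession as filed and its product quenches rhodamine fluorescence; potency is the fitted concentration of half-maximal effect; 0% = enzyme reaction without inhibitor and -100% = no enzyme wells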
#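 Buffer: 50 mM Hepes-Na pH 7.6, 10 mM MgCl2, 0.01% Nonidet P-40, 0.01% BSA. Enzyme 15 nM, pre-exposed to compound 15 min; substrates then added and fluorescence change tracked over 30 min.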
# Numbers without * were called inactive; ? = inconclusive; nt = no result given; [ ] = dose if it differs, or a comment. Unless noted, calls come from the whole dose curve; as a rule, active = well fitted curve in the direction sought with a large enough effect; inconclusive = small, poorly fitted or top-dose-only effect, or another doubt; inactive = no such curve, though single readings can be large; an effect the other way counts as inactive or inconclusive. Unless noted, % is set by controls: 0 for no effect and ±100 for the full control effect.
SMILES,Tau fluor cs,Tau FP inhib,Coupling enz,Tau ThT inhib,Sfp PPTase inh
NC(=O)SCC(=O)Nc1ccccc1C(=O)O,-17.3%,?,1.6,22.4µM*,17.8µM*
COc1ccc(N2C(=O)/C(=C\c3ccco3)N=C2SCC(=O)NC(C)C)cc1Cl,-25.5%,?,0.5,?,-21.5%
COc1ccc(NC(=O)CSc2nnc(-c3ccccc3Cl)n2Cc2ccco2)c(OC)c1,-7.0%,17.5%,0.3,-6.8%,7.08µM*
CC1CC(C)(C)N2C(=O)C3(Nc4ccccc4S3)c3cccc1c32 (stereo not given),?,-4.6%,-3.0,?,?
CO[C@H](C(=O)[C@@H](O)[C@@H](C)O)C1Cc2cc3cc(O[C@H]4C[C@@H](O[C@H]5C[C@@H](O)[C@H](O)[C@@H](C)O5)[C@@H](O)[C@@H](C)O4)c(C)c(O)c3c(O)c2C(=O)[C@H]1O[C@H]1C[C@@H](O[C@H]2C[C@@H](O[C@H]3C[C@](C)(O)[C@H](O)[C@@H](C)O3)[C@H](O)[C@@H](C)O2)[C@H](O)[C@@H](C)O1 (stereo not given in full),nt,nt,nt,nt,6.2%
O=C(NCCc1csc(-c2cccc(F)c2)n1)c1cccs1,-7.1%,-4.9%,nt,-6.3%,nt
CCOC(=O)C1=C(C)N=c2s/c(=C\c3ccncc3)c(=O)n2C1c1ccc2c(c1)OCO2 (stereo not given),?,?,-0.4,25.1µM*,-20.0%
CC(C)c1ccc(-c2noc(SCC(=O)N3CCCCC3)n2)cc1,-21.4%,-9.1%,nt,?,nt
O=C(CN1CCCC1)Nc1c2c(nc3ccccc13)N(Cc1ccccc1)CC2,-17.7%,0.0%,1.2,-22.4%,14.1µM*
C/C(=N\S(=O)(=O)c1ccc(C)cc1)NC(=S)Nc1ccccc1,-4.0%,-9.9%,2.8,-3.0%,8.1%
Cc1ccc(OCC(=O)Nc2ccc([N+](=O)[O-])cc2)cc1,3.4%,-2.6%,0.3,-2.2%,8.0%
Cc1ccccc1N=Cc1cccc(O)c1O,?,?,-26.3,7.94µM*,?
Cc1ccc(NC(=O)c2ccc(NCCN)c([N+](=O)[O-])c2)cc1,-27.6%,7.6%,7.9,14.1µM*,?
Cn1cc(S(=O)(=O)N2CCCCCC2)cc1C(=O)N1CCN(c2ccccc2F)CC1,-9.0%,-0.8%,nt,0.1%,nt
COc1ccc(N2CCN(c3nc(=S)n(-c4ccccc4)c(C)c3C(C)=O)CC2)cc1,-24.0%,?,2.6,28.2µM*,0.2%
Cc1cc(C)c(C(=O)COc2cccnc2[N+](=O)[O-])cc1C,?,?,-16.9,14.1µM*,56.2µM*
COc1c2c(cc3c1C(NC(N)=O)[N+](C)(C)CC3)OCO2 (stereo not given),-3.6%,2.7%,-2.6,-5.7%,4.4%
CCn1ccc2cc(S(=O)(=O)N3CCC(C(=O)NCCOC)CC3)ccc21,-1.4%,1.6%,nt,5.1%,nt
COC(=O)C1=C(C(=O)OC)[C@@H]2N(Cc3ccccc3)c3ccccc3[C@@]23C[C@@H](C(=O)OC)N(S(=O)(=O)c2ccc(OC)cc2)C3=N1,-14.2%[11.6 µM],0.5%[11.6 µM],1.0,-2.1%[11.5 µM],-13.0%
Cc1ccc([C@H]2Nc3ccc(S(=O)(=O)Nc4cccc(Cl)c4C)cc3[C@H]3C=CC[C@H]32)cc1,?,-8.4%,nt,12.6µM*,nt
C/C=C/C1=Cc2ccccc2C(CC(=O)OC)N1C(=O)OC (stereo not given),1.9%[11.6 µM],1.6%[11.6 µM],-0.2,3.3%[11.5 µM],8.8%
CN1CCO/C1=C(\C(Cl)=C(Cl)Cl)[N+](=O)[O-],-6.4%,-0.4%,-0.7,-8.2%,-3.0%
O=C1c2cccc(O)c2C(=O)c2c(O)cc(CO)cc21,nt,nt,-2.1,nt,-6.6%
Cc1cc(Br)ccc1NC(=O)CCNS(=O)(=O)c1cccc2nonc12,-17.8%,-4.6%,nt,-12.7%,nt
O=C(Nc1ccc(Cl)c(Cl)c1)Nc1nccs1,?,14.1µM*,-0.5,?,56.2µM*
Cc1c(CN2CCCCC2)c(O)n(CCCO)c(=O)c1C#N,-13.7%,?,-30.5*,?,10.8%
O=C(OCn1ncc(Cl)c(Cl)c1=O)c1ccc(C(F)(F)F)cc1,-12.2%,-13.2%,-1.5,31.6µM*,0.0%
